Measured values reported in ChEMBL document CHEMBL3988442, “University of Dundee, Small-Polar-MMV Screening Library” (2021).

What was measured:
[1] = biological target: T1, Aspartate--tRNA(Asp/Asn) ligase (Mycobacterium tuberculosis (strain ATCC 25618 / H37Rv)) (UniProt P9WFW3); assay: Assay for Asp RNA synthetase-1 from Mycobacterium tuberculosis; format: functional; design: scale not given: direction of the effect not stated beside the values; conditions: 30 µM; further: in the data most compounds retested in dose-response had high values
T1 sequence (whole entry): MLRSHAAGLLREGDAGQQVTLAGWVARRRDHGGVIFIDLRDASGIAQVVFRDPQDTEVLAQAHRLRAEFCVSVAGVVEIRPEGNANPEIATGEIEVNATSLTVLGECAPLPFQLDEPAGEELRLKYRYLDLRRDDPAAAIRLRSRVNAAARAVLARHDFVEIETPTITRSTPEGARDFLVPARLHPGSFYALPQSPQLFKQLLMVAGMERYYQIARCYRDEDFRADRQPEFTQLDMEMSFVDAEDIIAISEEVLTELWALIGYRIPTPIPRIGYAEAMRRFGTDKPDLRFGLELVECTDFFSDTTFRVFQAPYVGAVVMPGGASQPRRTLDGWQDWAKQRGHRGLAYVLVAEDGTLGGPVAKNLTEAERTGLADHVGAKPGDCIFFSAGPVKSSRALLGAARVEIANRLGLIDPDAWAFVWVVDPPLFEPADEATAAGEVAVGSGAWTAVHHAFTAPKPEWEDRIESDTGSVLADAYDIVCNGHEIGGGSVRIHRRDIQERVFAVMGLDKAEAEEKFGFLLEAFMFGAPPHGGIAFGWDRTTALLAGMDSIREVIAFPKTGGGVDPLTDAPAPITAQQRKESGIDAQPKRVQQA

[2] = biological target: Shiga toxin 2 (Escherichia coli O157:H7) (UniProt P09385+P09386); assay: E. coli 0.157:H7 Shiga Toxin SOP - stx2 screening assay; format: functional; design: scale not given: direction of the effect not stated beside the values; conditions: 30 µM

Row | SMILES | Percent Effect [1] [%] | Percent Effect [2] [%]
1 | O=C(Nc1ccccc1F)N1CCN(Cc2noc(C3CC3)n2)CC1 | 1.99 | -11.6
2 | Cc1ccccc1C(=O)Nc1cnn(CC(=O)NC2CCCC2)c1 | 2.07 | -6.1
3 | CCc1ncc2c(n1)CN(CC(=O)Nc1ccc(Cl)cn1)CC2 | 0.367 | -9.49
4 | Cc1cccc2c1cnn2CCCNC(=O)CCCC(=O)O | 15.5 | -61.8
5 | Cc1nc(CN2CCCC(CCc3ccc(F)cc3F)C2)c[nH]1 (configuration not stated) | -7.38 | -3.15
6 | Cc1csc(N2CCN(Cc3ccccn3)CC2C)n1 (configuration not stated) | 6.41 | -0.687
7 | Cn1ncc2c1CCCC2NCc1cnc(-c2ccccc2)nc1 (configuration not stated) | 8.81 | -1.99
8 | NC(=O)c1nc(COc2ccc3c(c2)OCO3)no1 | -0.145 | -76.3
9 | Cc1nn2c(N3CCC(O)CC3)cc(-c3ccccc3)nc2c1C | 1.19 | 7.56
10 | CC(=O)N(Cc1noc(C)n1)C1CCN(Cc2ccncc2Cl)C1 (configuration not stated) | 1.27 | -3.88
11 | CC(O)CN1CCC(CNCc2c[nH]nc2C(C)(C)C)CC1 (configuration not stated) | 0.384 | 14.9
12 | Cc1cc(C)c2c(c1)C1(CC(=O)Nc3c1cnn3C(C)C)C(=O)N2 (configuration not stated) | 1.68 | 1.39
13 | COC(=O)CCNC(=O)C1CC(=O)N(C2CCCC2)C1 (configuration not stated) | 0.859 | -13.4
14 | CC(=O)NCCc1cc(N2CCN(C(C)=O)CC2)nc(C2CC2)n1 | -3.2 | -16
15 | CCOc1cccc(CNC(=O)NCC(O)c2cccc(F)c2)c1 (configuration not stated) | 9.63 | 16.2
16 | CCn1nc2c(cc1=O)CN(Cc1nc(CCOC)no1)CC2 | 2.21 | -7.6
17 | O=C(NCc1ccoc1)Nc1ccc(CN2CCOC2=O)cc1 | -3.73 | -75.3
18 | Cc1ccc(N2CC[C@H]3O[C@@H](C(=O)NCc4ccco4)CC[C@H]32)nn1 | 12.5 | -10.5
19 | O=C(CN1CCC(N2CCNC2=O)CC1)NCC(F)(F)F | -5.14 | -3.06
20 | Cn1ncc2c(=O)[nH]c(CN3CCCC3c3cccs3)nc21 (configuration not stated) | -0.799 | 3.97
21 | COc1cc(S(=O)(=O)N2CCc3ccc(F)cc32)cc(C(=O)O)c1OC | 1.4 | 2.68
22 | N#Cc1cc(NC(=O)C2CC=CC2)ccc1N1CCC(O)CC1 | -1.55 | -9.47
23 | COc1cc(C)nc(N2CCN(C(=O)CNC(C)(C)C)CC2)n1 | -2.1 | -32.2
24 | c1cnn(CC2CN(c3ncnc4ccsc34)CCO2)c1 (configuration not stated) | 1.65 | -10.2
25 | COc1cccc(CCNC(=O)CN2CCN(C)CC2C)c1 (configuration not stated) | 0.495 | 20
26 | Cc1nc(C2CCCN(C(=O)c3ccco3)C2)no1 (configuration not stated) | -1.47 | -1.79

Row | SMILES | Percent Effect [1] [%] | Percent Effect [2] [%]
27 | COCc1cccc(NC(C)C(=O)N(C)Cc2ccccc2)c1 (configuration not stated) | -0.212 | -8.1
28 | Cn1cc(CN2CCC3(CC(=O)N(c4ccc5c(c4)OCO5)C3)C2)cn1 (configuration not stated) | 2.85 | -15.8
29 | Cc1cnn(CC2CCN(CC(O)COc3ccc(F)cc3)CC2)c1 (configuration not stated) | 1.99 | -53
30 | O=c1c2ccccc2nc2n1CCN(Cc1cccs1)CC2 | 1.35 | 12
31 | COCCN1CCC(NC(=O)C2(c3cc(C)cc(C)c3)CC2)CC1 | -4.05 | 22.9
32 | O=C(N1CCOCC1)[C@@]12CCO[C@@H]1CCN(Cc1ccccc1F)C2 | -6.79 | -21.7
33 | CC(C)Nc1nc2c(cc1C(=O)N(C)C)CCNCC2 | 3.61 | -0.0143
34 | O=C(COc1cccc2c1CCC2=O)NCc1ccccc1F | 10.4 | -7.67
35 | CCn1nc(C)c2ncnc(NCC(=O)N3CCOCC3)c21 | -3.08 | -16.4
36 | O=S(=O)(NCc1ccccc1Cn1cncn1)C1CCCC1 | 1.56 | -9.86
37 | CN(C)C(=O)N1CCc2c(nnn2C)C1COCc1ccccc1 (configuration not stated) | 1.92 | -16.6
38 | COCCN1C[C@H]2[C@@H](C1)N(C(=O)c1cccs1)CC[C@H]2OC | 0.503 | 3.28
39 | Cc1cc(C[C@@H]2CCC[C@H]2NCc2cc(C)c(O)c(C)c2)on1 | 2.31 | -2.65
40 | c1ccc(Cn2cncn2)c(CNCC2CNc3ccnn3C2)c1 (configuration not stated) | 0.425 | -35.2
41 | Fc1ccc(-c2cnc(CN3CCCC3Cn3cccn3)o2)cc1 (configuration not stated) | -1.83 | 8.21
42 | CC(=O)Nc1nc(CN2CCCC2Cn2cncn2)cs1 (configuration not stated) | -6.16 | -44
43 | CC(NC(=O)c1cc(-c2cccc(Cl)c2)no1)C(=O)N1CCCC1 (configuration not stated) | 0.15 | -14.8
44 | CC1(NC(=O)Cc2csc(C(C)(C)C)n2)CCS(=O)(=O)C1 (configuration not stated) | -6.9 | -10.1
45 | c1cnn(CC2CCCCN2Cc2cn3ccsc3n2)c1 (configuration not stated) | 1.03 | -12.1
46 | O=C1CN(Cc2nnc(-c3ccc(Br)cc3)o2)CCN1 | -0.167 | -95.1
47 | CN(CC(=O)N1CCN(c2ccccc2F)CC1)c1cnccn1 | 0.903 | 8.69
48 | N#Cc1ccccc1OCCN1CCCC1Cn1cccn1 (configuration not stated) | -0.558 | 2.91
49 | Cc1ccc(C(=O)NCCCNS(C)(=O)=O)c(=O)[nH]1 | -3.45 | -17.7
50 | COc1c(CNC2CCN(C(=O)C3CC3)CC2)c(C(C)C)nn1C | 1.69 | 29.5
51 | CCOc1ccccc1OC1CCN(C(=O)c2nc(=O)[nH][nH]2)CC1 | -1.63 | -11.2
